Test results reported in the supplement of paper PMC11732987, “Enantioselective OTUD7B fragment discovery through chemoproteomics screening and high-throughput optimisation” (Communications Chemistry, 2025).

Legend:
Assay in all cases: log2 ratio of Biotin-Ahx-Ub-VS probe labelling (fragment/DMSO); higher = less target engagement (more negative = stronger competition), active = hit call of the paper (q ≤ 0.05, log2 ratio ≤ -1)
Details in all cases: compound concentration: 200 uM; treatment time: 3 h
[1] = biological target: T1, USP19 (UniProt O94966)
T1 sequence (whole entry): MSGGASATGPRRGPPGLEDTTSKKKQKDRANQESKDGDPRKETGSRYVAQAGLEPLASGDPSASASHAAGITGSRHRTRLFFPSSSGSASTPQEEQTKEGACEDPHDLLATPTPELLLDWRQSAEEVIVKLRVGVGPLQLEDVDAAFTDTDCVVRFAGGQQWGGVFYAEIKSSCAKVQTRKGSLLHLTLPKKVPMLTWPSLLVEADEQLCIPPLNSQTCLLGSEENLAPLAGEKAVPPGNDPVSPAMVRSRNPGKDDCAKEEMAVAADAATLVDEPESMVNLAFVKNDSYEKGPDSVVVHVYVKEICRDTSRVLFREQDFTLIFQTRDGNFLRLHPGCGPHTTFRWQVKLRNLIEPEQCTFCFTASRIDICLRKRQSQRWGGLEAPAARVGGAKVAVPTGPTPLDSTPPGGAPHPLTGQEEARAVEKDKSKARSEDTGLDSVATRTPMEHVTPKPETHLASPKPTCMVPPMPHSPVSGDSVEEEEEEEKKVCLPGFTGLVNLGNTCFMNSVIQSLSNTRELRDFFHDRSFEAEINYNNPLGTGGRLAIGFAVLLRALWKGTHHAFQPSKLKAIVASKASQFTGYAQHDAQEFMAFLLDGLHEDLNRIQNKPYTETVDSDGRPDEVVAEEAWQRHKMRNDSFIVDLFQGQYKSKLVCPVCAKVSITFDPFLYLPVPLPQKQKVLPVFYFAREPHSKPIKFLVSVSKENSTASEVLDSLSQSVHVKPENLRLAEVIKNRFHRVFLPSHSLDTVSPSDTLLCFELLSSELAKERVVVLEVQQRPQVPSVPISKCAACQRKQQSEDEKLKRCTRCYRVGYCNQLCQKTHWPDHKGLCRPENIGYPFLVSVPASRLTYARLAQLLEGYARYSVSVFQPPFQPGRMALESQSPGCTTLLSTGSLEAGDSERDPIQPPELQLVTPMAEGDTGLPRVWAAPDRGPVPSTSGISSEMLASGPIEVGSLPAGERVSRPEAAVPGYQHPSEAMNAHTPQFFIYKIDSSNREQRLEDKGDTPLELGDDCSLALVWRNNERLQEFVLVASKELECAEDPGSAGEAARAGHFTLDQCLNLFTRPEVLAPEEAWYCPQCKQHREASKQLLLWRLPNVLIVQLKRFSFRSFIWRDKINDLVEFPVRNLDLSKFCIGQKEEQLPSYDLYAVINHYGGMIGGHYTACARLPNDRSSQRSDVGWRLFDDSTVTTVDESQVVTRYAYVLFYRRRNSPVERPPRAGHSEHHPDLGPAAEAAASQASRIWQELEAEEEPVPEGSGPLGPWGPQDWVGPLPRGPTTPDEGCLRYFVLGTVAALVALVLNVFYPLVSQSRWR
How it was run: (§1)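 Labelling with Biotin-Ahx-Ub-VS (0.5 µM final, 1 h) followed a 3 h triplicate treatment of HEK293T lysate (495 µg per sample, Tris/CHAPS/IGEPAL buffer with protease inhibitors) with fragment at 200 µM or vehicle. Labelled DUBs were NeutrAvidin-enriched, digested with LysC and trypsin, and run by diaPASEF LC-MS/MS. The values, average log2 fragment/vehicle ratios by unpaired t-test, come from global-median-normalised Spectronaut label-free quantities. Proteins with ≥2 unique peptides were used.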

[2] = biological target: USP24 (UniProt Q9UPU5)
How it was run: as §1

[3] = biological target: T2, USP25 (UniProt Q9UHP3)
T2 sequence (whole entry): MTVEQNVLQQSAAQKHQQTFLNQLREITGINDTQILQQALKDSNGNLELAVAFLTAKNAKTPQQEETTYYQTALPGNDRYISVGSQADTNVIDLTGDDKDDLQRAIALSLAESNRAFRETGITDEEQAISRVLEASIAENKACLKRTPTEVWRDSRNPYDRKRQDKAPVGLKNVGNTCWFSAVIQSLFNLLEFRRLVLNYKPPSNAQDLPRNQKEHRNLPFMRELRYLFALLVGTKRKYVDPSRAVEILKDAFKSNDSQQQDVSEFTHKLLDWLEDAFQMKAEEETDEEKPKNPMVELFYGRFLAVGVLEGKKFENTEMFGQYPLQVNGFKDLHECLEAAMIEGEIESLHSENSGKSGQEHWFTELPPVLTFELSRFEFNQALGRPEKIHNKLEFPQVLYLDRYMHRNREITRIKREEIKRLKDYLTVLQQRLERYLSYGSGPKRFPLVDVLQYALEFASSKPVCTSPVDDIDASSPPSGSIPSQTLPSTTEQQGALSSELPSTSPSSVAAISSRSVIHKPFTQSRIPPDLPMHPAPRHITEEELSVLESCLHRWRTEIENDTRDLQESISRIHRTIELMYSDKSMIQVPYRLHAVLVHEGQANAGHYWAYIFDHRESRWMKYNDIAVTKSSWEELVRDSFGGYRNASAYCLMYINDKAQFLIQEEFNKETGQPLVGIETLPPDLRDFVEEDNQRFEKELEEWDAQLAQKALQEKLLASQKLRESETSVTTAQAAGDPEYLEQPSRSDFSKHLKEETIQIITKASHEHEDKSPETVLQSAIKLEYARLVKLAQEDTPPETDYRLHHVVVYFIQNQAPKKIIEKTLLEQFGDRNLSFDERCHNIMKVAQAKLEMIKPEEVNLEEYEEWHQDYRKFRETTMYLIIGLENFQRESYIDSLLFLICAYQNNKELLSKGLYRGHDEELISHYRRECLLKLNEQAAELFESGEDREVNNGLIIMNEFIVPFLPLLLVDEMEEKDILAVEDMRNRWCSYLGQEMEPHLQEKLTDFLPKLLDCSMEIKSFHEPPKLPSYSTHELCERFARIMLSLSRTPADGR
How it was run: as §1

[4] = biological target: T3, USP28 (UniProt Q96RU2)
T3 sequence (whole entry): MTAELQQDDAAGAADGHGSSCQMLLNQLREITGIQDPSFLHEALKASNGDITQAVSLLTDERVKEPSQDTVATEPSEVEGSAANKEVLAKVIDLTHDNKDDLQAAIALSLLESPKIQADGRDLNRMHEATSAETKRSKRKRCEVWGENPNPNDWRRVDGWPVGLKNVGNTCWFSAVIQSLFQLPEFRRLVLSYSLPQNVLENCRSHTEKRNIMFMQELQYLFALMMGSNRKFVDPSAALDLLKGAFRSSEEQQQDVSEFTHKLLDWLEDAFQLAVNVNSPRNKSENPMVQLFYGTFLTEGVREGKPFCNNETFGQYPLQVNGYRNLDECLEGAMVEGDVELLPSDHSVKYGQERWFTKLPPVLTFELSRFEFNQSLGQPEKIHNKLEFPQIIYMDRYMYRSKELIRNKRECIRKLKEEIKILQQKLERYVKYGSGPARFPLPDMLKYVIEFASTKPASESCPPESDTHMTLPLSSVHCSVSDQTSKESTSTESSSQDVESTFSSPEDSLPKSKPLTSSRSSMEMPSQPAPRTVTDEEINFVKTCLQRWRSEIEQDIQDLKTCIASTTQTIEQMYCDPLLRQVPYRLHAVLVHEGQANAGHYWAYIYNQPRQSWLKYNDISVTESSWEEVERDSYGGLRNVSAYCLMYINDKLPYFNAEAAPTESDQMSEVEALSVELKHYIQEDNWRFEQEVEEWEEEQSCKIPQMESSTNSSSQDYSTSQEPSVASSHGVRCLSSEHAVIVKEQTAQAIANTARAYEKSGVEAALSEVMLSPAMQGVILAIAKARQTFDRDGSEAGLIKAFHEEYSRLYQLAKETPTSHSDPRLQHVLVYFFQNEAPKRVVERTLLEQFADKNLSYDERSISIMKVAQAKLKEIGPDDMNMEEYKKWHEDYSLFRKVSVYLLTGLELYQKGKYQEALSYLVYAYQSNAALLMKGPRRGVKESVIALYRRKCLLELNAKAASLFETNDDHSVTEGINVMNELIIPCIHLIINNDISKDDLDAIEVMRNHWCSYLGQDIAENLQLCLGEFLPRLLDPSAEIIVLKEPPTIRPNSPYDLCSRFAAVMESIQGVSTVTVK
How it was run: as §1

Measured: log2 ratio of Biotin-Ahx-Ub-VS probe labelling

Chain of USP24 (Q9UPU5 whole entry): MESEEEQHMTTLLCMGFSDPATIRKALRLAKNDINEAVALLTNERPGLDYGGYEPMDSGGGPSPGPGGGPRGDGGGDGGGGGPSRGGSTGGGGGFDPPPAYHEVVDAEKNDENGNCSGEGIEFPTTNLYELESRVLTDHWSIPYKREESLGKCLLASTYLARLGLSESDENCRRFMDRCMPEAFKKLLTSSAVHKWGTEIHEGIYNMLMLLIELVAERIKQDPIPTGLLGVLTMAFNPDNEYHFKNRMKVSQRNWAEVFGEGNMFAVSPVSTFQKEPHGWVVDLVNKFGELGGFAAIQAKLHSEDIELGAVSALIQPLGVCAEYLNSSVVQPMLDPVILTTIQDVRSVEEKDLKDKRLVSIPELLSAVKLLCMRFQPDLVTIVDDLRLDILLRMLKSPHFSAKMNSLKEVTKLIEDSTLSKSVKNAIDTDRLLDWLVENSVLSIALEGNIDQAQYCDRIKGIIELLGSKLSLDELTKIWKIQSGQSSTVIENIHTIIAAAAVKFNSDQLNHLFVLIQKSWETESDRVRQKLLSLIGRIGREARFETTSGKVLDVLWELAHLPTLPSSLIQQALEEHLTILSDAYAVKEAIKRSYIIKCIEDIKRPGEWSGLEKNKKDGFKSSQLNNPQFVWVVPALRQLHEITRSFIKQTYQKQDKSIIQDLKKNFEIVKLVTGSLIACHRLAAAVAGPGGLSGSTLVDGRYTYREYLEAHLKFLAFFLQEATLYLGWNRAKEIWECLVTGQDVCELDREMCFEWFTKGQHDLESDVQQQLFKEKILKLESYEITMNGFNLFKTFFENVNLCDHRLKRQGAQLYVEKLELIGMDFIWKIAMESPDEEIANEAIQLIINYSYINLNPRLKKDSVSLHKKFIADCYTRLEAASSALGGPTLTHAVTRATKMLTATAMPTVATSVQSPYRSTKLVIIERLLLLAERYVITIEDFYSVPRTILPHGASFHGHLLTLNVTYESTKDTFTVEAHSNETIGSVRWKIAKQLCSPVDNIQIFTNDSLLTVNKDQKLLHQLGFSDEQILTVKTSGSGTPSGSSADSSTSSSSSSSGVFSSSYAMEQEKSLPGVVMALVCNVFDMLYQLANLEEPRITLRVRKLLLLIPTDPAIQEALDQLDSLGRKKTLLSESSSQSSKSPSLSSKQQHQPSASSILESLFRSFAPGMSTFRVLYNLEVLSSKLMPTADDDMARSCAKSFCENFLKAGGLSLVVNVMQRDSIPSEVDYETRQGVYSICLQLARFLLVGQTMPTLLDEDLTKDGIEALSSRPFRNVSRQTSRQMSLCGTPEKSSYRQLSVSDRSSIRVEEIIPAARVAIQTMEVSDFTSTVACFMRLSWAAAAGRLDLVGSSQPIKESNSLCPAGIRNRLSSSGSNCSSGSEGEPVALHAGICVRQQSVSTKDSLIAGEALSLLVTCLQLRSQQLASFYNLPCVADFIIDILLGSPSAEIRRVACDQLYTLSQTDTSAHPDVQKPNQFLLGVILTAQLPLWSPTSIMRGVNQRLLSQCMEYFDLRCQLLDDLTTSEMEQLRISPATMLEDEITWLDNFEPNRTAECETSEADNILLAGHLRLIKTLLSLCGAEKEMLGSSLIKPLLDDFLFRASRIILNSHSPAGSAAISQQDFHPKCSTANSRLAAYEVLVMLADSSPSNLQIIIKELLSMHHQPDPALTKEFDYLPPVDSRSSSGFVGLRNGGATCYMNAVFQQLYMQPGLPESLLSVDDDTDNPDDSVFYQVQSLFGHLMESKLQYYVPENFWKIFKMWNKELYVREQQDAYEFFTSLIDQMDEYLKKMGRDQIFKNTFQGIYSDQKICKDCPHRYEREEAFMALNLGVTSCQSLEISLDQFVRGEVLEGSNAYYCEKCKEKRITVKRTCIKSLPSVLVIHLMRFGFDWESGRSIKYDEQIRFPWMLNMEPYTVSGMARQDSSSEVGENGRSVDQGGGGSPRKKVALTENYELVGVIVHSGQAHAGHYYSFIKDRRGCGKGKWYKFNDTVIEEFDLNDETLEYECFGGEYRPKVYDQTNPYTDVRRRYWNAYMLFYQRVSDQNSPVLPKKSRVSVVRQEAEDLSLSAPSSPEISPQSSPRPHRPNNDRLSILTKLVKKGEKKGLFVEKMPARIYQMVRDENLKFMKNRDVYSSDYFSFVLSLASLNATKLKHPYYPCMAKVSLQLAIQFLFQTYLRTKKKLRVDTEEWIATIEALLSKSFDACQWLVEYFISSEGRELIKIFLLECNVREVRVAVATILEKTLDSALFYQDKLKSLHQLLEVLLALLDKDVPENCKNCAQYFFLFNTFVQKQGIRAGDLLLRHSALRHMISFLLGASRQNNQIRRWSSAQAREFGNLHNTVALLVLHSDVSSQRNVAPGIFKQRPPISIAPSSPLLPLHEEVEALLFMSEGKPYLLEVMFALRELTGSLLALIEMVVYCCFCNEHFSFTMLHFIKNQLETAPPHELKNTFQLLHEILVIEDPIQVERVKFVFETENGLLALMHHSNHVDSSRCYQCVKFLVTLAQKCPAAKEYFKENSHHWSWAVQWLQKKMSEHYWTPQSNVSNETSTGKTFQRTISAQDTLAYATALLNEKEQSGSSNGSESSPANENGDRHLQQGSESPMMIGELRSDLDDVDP

Cl.Cn1ncc2c1CCCC2NC(=O)CCl (centres undefined)
inactive: [1] -0.297 | [2] -0.29 | [3] -0.289 | [4] -0.57
